This passage reports composite z-score and z-score results from PubChem BioAssay.

Assay [1] concerns Plasmodium falciparum Sir2 (PF13_0152, Sir2A). The assay can be described thus: Plasmodium falciparum Sir2A binding compounds – biochemical, small-molecule microarray, 635 nm fluorescence, primary screen (AID 1098).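 Note: score merges spot fluorescence intensity with its signal-to-noise ratio.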 The note with it: fluorescence 635 nm, higher = more signal.
Assay [2] is described as follows: probe aDKK1 binding to arrayed compounds – biochemical, biotinylated probe, 635/667 nm fluorescence, primary screen (AID 1099).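 Note: score merges 667nm spot fluorescence with signal to noise across triplicate slides.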 As to conditions: small-molecule microarray, higher = more signal.
Assay [3] in a line: probe aCHRDL2 binding to arrayed compounds – biochemical, biotinylated probe, 635/667 nm fluorescence, primary screen (AID 1100). As to conditions: small-molecule microarray, higher = more signal.
Assay [4] in a line: change in splice reporter luminescence, either direction, cell-based, HEK293, spliceosome inhibition project, primary screen (AID 1101).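 Note: HEK293 cells carrying a splicing-competent luciferase reporter gene; test concentration not given here.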 The note with it: HEK293 splicing luciferase reporter, 24 h, higher = more signal, called active from +8 up or from −8 down. For orientation: A reporter such as luciferase makes a cellular process visible.
For assay [5], the target named is Fibroblast growth factor 10 (Homo sapiens) (UniProt O15520). The assay can be described thus: compounds binding fibroblast growth factor 10 – biochemical, small-molecule microarray, 635 nm fluorescence, primary screen (AID 1102). As to conditions: FGF10 binding, fluorescence 635 nm, higher = more signal.
Fibroblast growth factor 10 (Homo sapiens), sequence (O15520 whole entry, looked up): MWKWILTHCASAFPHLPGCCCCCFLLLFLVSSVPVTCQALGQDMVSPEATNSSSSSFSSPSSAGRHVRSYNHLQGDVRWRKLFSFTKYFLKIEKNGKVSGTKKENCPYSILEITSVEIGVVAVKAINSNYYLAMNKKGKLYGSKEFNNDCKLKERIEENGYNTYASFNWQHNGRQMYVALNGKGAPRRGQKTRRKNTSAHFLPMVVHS
Assay [6] has as its system glycogen synthase kinase-3 (GSK3A per assay name; protocol says GSK3B). The assay can be described thus: compounds binding glycogen synthase kinase-3 – biochemical, small-molecule microarray, 635 nm fluorescence, GSK3A, primary screen (AID 1103). Note: the record names both GSK3A and GSK3B. As to conditions: fluorescence 635 nm, higher = more signal.
Assay [7] deals with Epidermal growth factor receptor (Homo sapiens) (UniProt P00533). The assay can be described thus: compounds binding epidermal growth factor receptor – biochemical, small-molecule microarray, 635 nm fluorescence, primary screen (AID 1104).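 Note: score merges 667 nm emission intensity with spot signal to noise over triplicate slides.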 As to conditions: EGFR binding, higher = more signal.
Epidermal growth factor receptor (Homo sapiens), sequence (P00533 whole entry, looked up): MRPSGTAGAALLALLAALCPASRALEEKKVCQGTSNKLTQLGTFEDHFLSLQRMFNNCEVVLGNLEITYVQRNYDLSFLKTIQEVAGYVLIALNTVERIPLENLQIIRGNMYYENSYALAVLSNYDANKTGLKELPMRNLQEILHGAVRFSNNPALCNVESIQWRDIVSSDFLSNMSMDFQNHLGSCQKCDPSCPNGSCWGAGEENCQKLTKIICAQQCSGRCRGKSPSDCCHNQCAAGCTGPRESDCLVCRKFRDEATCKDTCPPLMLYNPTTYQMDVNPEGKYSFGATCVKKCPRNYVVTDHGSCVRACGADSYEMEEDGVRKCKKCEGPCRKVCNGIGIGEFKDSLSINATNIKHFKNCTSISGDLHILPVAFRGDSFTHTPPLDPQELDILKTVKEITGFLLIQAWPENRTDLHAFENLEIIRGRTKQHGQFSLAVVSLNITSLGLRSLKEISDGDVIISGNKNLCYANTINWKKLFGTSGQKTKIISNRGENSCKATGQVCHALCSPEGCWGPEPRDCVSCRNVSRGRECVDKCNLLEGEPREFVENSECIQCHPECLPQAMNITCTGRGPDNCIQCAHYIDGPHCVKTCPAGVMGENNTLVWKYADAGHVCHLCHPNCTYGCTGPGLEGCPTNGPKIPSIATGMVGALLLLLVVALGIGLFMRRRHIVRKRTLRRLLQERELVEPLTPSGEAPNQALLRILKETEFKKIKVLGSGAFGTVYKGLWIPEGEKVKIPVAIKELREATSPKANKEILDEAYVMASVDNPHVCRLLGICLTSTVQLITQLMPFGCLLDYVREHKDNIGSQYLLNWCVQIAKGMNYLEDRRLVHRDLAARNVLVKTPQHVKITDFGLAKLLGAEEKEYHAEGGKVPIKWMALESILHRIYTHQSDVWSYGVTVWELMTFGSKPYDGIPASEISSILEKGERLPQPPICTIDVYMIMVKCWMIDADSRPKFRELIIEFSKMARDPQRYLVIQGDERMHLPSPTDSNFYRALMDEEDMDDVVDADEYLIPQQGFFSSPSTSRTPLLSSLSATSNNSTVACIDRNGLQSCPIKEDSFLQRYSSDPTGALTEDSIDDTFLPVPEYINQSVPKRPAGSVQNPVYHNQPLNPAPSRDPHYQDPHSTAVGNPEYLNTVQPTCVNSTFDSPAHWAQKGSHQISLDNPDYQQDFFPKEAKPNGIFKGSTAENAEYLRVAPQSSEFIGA
Assay [8] concerns the target Follistatin-related protein 3 (Homo sapiens) (UniProt O95633). The assay can be described thus: compounds binding follistatin-related protein 3 – biochemical, small-molecule microarray, 635 nm fluorescence, primary screen (AID 1105).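 Note: score merges emission near 667 nm and signal to noise per printed spot across three slides.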 The note with it: FSTL3 binding, higher = more signal.
Assay [9] has as its target Dickkopf-related protein 1 (Homo sapiens) (UniProt O94907). The assay can be described thus: small molecules binding DKK1 protein – biochemical, small-molecule microarray, 635 nm fluorescence scan, primary screen (AID 1106).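 Note: score merges emission near 667 nm with signal to noise over three replicate slides.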 As to conditions: higher = more signal.
For assay [10], the system named is Inhibin beta A chain (activin A). The assay can be described thus: small molecules binding activin A – biochemical, small-molecule microarray, 635 nm fluorescence scan, primary screen (AID 1107).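 Note: mouse activin A protein probed at 4.33 µg/mL on printed slides; score merges bound-protein fluorescence near 667 nm with spot signal-to-noise.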 As to conditions: INHBA, higher = more signal.
Assay [11] relates to Human papillomavirus type 1a protein E7 (residues 44-93). The assay can be described thus: small molecules binding HPV E7 44-93 – biochemical, small-molecule microarray, residues 44-93, 635 nm fluorescence, primary screen (AID 1108).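 Note: E7 fragment applied at 1 µg/mL in TBST for 1 h at 4 C; score combines spot fluorescence with its signal to noise ratio.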 The note with it: fluorescence 635 nm, higher = more signal.
Assay [12] in a line: hepatitis C replication reporter changes, two-sided – Huh7 cells, luciferase reporter, HCV replication inhibitor project, primary screen (AID 1109).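 Note: huh7 hepatoma cells harbouring a luciferase neomycin HCV replicon reporter; luciferase luminescence as measure of HCV replicon replication; test concentration not given here.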 The note with it: Huh7 HCV replicon luciferase reporter, 48 h; higher = more signal.
Assay [13] concerns the target Left-right determination factor 2 (Homo sapiens) (UniProt O00292). The assay can be described thus: small molecules binding LEFTY2 protein – biochemical, small-molecule microarray, 635 nm fluorescence scan, primary screen (AID 1110). The note with it: higher = more signal.
The target of assay [14] is Calmodulin-1 (Homo sapiens) (UniProt P0DP23). The assay can be described thus: small molecules binding calmodulin-1 with EGTA – biochemical, small-molecule microarray, Cy5-labelled CALM1, profiling panel (AID 1111).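 Note: labelled calmodulin applied in Tris saline Tween buffer holding calcium plus EGTA and DTT.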 As to conditions: Cy5-CALM1 binding fluorescence, higher = more signal.
Assay [15] shares this target. The assay can be described thus: small molecules binding Ca-loaded calmodulin-1 – biochemical, small-molecule microarray, Cy5-labelled CALM1, plus calcium, artefact control for SMM control-protein annotation, profiling panel (AID 1112).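 Note: score merges spot fluorescence with signal to noise from triplicate slides.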 The note with it: Cy5-CALM1 binding fluorescence, higher = more signal.
The nature of assay [16]: probe aWnt5a binding to arrayed compounds – biochemical, biotinylated probe, 635/667 nm fluorescence, primary screen (AID 1113).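 Note: score merges 667 nm fluorescence intensity with signal-to-noise per printed feature.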 The note with it: small-molecule microarray, higher = more signal.
Assay [17] can be described thus: probe aShh binding to arrayed compounds – biochemical, biotinylated probe, 635/667 nm fluorescence, primary screen (AID 1114).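 Note: probe is biotin-labelled aShh protein from a stem cell growth factor screen; measures binding of labelled protein to compounds printed on the slide; score merges feature fluorescence at 667 nm with signal-to-noise.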 The note with it: small-molecule microarray, higher = more signal.
A short description of assay [18]: probe aNog binding to arrayed compounds – biochemical, biotinylated probe, 635/667 nm fluorescence, primary screen (AID 1115).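 Note: probe is biotinylated aNog protein used at 0.15 µg/mL for 1 h at 4 C; z-score combines 667 nm fluorescence of each spot with its signal to noise.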 As to conditions: small-molecule microarray, higher = more signal.
In assay [19] the target is Torsin-1A-interacting protein 1 (Homo sapiens) (UniProt Q5JTV8). The assay can be described thus: compound microarray binding of lysate hLAP1 – cell lysate, small-molecule microarray, COS7 lysate, 635/667 nm fluorescence, primary screen (AID 1116). As to conditions: 635 nm fluorescence, higher = more signal.
Torsin-1A-interacting protein 1 (Homo sapiens), sequence (Q5JTV8 whole entry, looked up): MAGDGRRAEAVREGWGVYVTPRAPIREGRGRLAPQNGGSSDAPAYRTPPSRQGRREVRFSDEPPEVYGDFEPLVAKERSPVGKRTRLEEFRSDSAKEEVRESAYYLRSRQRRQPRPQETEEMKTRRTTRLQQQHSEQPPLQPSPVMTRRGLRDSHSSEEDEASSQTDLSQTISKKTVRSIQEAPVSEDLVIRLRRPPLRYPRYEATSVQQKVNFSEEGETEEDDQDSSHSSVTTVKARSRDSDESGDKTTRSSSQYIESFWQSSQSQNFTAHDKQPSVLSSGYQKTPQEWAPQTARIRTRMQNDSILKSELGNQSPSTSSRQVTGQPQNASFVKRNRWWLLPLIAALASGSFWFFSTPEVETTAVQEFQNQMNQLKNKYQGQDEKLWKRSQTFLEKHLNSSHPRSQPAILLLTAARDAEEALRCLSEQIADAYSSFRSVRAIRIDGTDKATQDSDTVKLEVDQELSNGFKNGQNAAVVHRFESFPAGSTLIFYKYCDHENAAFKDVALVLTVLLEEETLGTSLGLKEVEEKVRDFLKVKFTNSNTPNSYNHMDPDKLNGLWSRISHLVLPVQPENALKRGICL
The target in assay [20] is Alpha-bungarotoxin (Bungarus multicinctus) (UniProt P60615). The assay can be described thus: compounds binding labelled alpha-BTX control protein – biochemical, small-molecule microarray, Alexa647 label, 635/667 nm fluorescence, artefact control for SMM control protein annotation, profiling panel (AID 1117). The note with it: alpha-BTX-A647 binding fluorescence, higher = more signal.
Alpha-bungarotoxin (Bungarus multicinctus), sequence (P60615 whole entry, looked up): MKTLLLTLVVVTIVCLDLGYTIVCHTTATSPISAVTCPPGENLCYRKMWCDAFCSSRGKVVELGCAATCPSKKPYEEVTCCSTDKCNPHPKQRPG

Active and inactive are the calls of the source.

Dickkopf-related protein 1 (Homo sapiens), sequence (O94907 whole entry, looked up): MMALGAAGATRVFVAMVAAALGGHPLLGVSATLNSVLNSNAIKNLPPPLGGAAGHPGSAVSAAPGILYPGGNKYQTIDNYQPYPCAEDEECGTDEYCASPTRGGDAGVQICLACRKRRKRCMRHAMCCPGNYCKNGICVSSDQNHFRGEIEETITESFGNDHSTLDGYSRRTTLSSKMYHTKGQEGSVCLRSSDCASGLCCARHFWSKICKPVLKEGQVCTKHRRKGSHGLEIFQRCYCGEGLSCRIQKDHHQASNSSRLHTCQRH
Follistatin-related protein 3 (Homo sapiens), sequence (O95633 whole entry, looked up): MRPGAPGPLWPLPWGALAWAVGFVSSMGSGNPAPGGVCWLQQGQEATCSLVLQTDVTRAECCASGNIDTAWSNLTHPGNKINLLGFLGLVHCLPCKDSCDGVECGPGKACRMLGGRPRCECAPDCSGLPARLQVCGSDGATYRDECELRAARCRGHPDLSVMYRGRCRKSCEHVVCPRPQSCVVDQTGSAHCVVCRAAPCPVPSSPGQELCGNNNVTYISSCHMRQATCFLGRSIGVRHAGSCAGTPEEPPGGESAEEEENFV
Left-right determination factor 2 (Homo sapiens), sequence (O00292 whole entry, looked up): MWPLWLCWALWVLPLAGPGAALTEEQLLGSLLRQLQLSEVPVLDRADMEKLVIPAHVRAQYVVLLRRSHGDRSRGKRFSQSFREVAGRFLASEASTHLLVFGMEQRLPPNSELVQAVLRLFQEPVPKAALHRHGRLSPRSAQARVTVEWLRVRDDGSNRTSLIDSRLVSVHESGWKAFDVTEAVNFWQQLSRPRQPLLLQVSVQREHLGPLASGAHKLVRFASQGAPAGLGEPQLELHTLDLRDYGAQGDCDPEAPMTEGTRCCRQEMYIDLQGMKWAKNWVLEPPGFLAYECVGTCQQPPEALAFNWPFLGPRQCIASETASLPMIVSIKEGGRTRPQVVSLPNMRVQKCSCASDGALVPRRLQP

With `COCCOC(=O)N1C(=O)[C@@]2(c3cc(C#CCC(C(=O)OC)C(=O)OC)ccc31)[C@H](c1ccc(O)cc1)N1[C@H](c3ccccc3)[C@H](c3ccccc3)OC(=O)[C@H]1[C@@H]2C(=O)Nc1nc2ccccc2s1`, the composite z-score stood at 1.54 in assay [1]; 0.595 in assay [2]; 0.481 in [3]; 0.972 in assay [5]; 1.27 in [6]; 0.594 in assay [7]. Further, the composite z-score in assay [8] came out at 1.38; in [9], 0.91; in assay [10], 1.11; in assay [11] it was 1.11; in assay [13], 0.616; in assay [14], 1.38. The composite z-score in assay [15] is -0.563; in [16] it was -0.0684; in assay [17], -0.017; in [18], 0.112; in [19], 0.83; in [20], 2.23. In addition, the z-score in [4] was -1.12 (inactive); in assay [12], -0.149.
Regarding `CN1C(=O)C2C(C1=O)C1C=C(c3ccc(CO)cc3)C2C(C2CC2)N1C` (stereo not given), the composite z-score in assay [1] is 0.028; in assay [2], -0.152; in assay [3], 0.0977; in assay [5], 0.192; in assay [6], 0.249; in assay [7], 0.35. Further, the composite z-score in assay [8] is -0.463; in [9] it was -0.143; in assay [10] it was 0.304; in assay [11], 0.208; in assay [13] it was 0.0075; in assay [14], 0.0024. Besides, the composite z-score was 0.103 in assay [15]; -0.0664 in [16]; -0.138 in assay [17]; -0.0606 in assay [18]; 0.149 in [19]; 0.219 in [20]. The z-score was -0.0431 (inactive) in assay [4] and 0.203 in [12].
`CC(C)[Si](C#CCCc1ccccc1)(O[C@H](c1ccccc1)c1cn(Cc2ccccc2)nn1)C(C)C`: the composite z-score in [1] was 0.431; in assay [2] it was -0.069; in [3], -0.496; in [5], 0.559; in assay [6], 1.28; in [7] it was 0.618. In addition, the composite z-score in [8] was found to be 0.773; in assay [9], 0.611; in assay [10], 0.152; in assay [11], 1.32; in [13], 0.345; in [14], 0.138. The composite z-score is -0.662 in [15]; -0.0239 in [16]; -0.338 in assay [17]; -0.0827 in assay [18]; 0.427 in [19]; 0.544 in assay [20]. The results for the z-score in [4] and in assay [12] were 0.105 (inactive) and -1.53, respectively.
For `C=C(CCCC)C(=O)CC[C@H](OC(=O)c1ccccc1-c1ccccc1C(=O)O)c1ccc(OCCO)cc1`, the composite z-score in assay [1] is 1.25; in assay [2], -0.253; in assay [3], -0.403; in assay [5] it was 0.569; in assay [6], 0.107; in [7] it was 0.12. For the same compound, the composite z-score in [8] came to 0.0258; in [9], 0.248; in [10] it was 1.09; in assay [11], 1.34; in assay [13], 0.849; in [14] it was 0.945. For the same compound, the composite z-score in [15] is -0.898; in [16] it was -0.119; in assay [17], -0.154; in assay [18] it was -0.495; in [19], 0.479; in [20], 1.02. The z-score is 1.02 (inactive) in assay [4] and -2.05 in assay [12].
As to `CN1C(=O)C2C(C3CC3)C=C3CN(Cc4cccc(Cl)c4)[C@@H]([C@@H](O)Cc4ccccc4)C3C2C1=O` (stereo not given in full), the composite z-score in assay [1] was 1.11; in assay [2] it was -0.217; in assay [3] it was -0.534; in [5], 0.939; in assay [6], 1.13; in assay [7], 0.621. Besides, the composite z-score in [8] was 0.961; in assay [9] it was 0.396; in assay [10], -0.262; in [11], 1.36; in [13], 0.526; in assay [14] it was 0.283. Further, the composite z-score was -0.469 in assay [15]; -0.244 in assay [16]; -0.462 in [17]; -0.332 in assay [18]; 0.648 in [19]; 1.04 in assay [20]. Further, the z-score in assay [4] was -1.32 (inactive); in assay [12], -1.6.
